# Experimental data taken from the supplement of paper PMC12282887.
# ± gives the standard deviation of the averaged measurements.
# Columns and labels:
# Test in all cases: promoter activity interaction Z-score (Lux/OD deviation from empty-vector control); higher = stronger promoter induction by the compound
# [1] = tested on: E. coli BW25113 acrABp lux reporter
# In short: (§1)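 At 37°C, E. coli BW25113 reporter cultures in 40 µl LB Lennox in 384-well plates were read for OD600 and luminescence every 30 min for 12 h. Windows were 0–8 h for wild type and 1–9 h for deletion strains, and wells under 10% of the median growth value were removed. The score is the Z-transformed residual of growth-normalised luminescence against a control fit.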
# [2] = tested on: E. coli BW25113 marRABp lux reporter
# In short: as §1
# [3] = tested on: E. coli BW25113 micFp lux reporter
# In short: as §1
# [4] = tested on: E. coli BW25113 ompFp lux reporter
# In short: as §1
# [5] = tested on: E. coli BW25113 robp lux reporter
# In short: as §1
# [6] = tested on: E. coli BW25113 soxSp lux reporter
# In short: as §1
# [7] = tested on: E. coli BW25113 tolCp lux reporter
# In short: as §1
# [8] = 21.6 µg/ml, genetic background: wild type
# [9] = 21.6 µg/ml, genetic background: ΔmarA
# [10] = 21.6 µg/ml, genetic background: Δrob
# [11] = 21.6 µg/ml, genetic background: ΔsoxS
# [12] = 43.2 µg/ml, genetic background: wild type
# [13] = 43.2 µg/ml, genetic background: ΔmarA
# [14] = 43.2 µg/ml, genetic background: Δrob
# [15] = 43.2 µg/ml, genetic background: ΔsoxS
# [16] = 86.4 µg/ml, genetic background: wild type
# [17] = 86.4 µg/ml, genetic background: ΔmarA
# [18] = 86.4 µg/ml, genetic background: Δrob
# [19] = 86.4 µg/ml, genetic background: ΔsoxS
# [20] = 172.7 µg/ml, genetic background: wild type
# [21] = 172.7 µg/ml, genetic background: ΔmarA
# [22] = 172.7 µg/ml, genetic background: Δrob
# [23] = 172.7 µg/ml, genetic background: ΔsoxS
compound,measurement,setting,value
COc1ccc2[nH]c([S+]([O-])Cc3ncc(C)c(OC)c3C)nc2c1 (configuration not stated) [Omeprazole],promoter activity interaction Z-score,[1]; [8],-0.337 ± 0.014
same,promoter activity interaction Z-score,[1]; [9],0.346 ± 0.48
same,promoter activity interaction Z-score,[1]; [10],-0.0504 ± 0.066
same,promoter activity interaction Z-score,[1]; [11],-0.13 ± 0.54
same,promoter activity interaction Z-score,[1]; [12],-0.353 ± 0.082
same,promoter activity interaction Z-score,[1]; [13],-0.358 ± 0.072
same,promoter activity interaction Z-score,[1]; [14],-0.105 ± 0.12
same,promoter activity interaction Z-score,[1]; [15],-0.0181 ± 0.095
same,promoter activity interaction Z-score,[1]; [16],-0.362 ± 0.37
same,promoter activity interaction Z-score,[1]; [17],-0.395 ± 0.11
same,promoter activity interaction Z-score,[1]; [18],-0.192 ± 0.19
same,promoter activity interaction Z-score,[1]; [19],-0.303 ± 0.19
same,promoter activity interaction Z-score,[1]; [20],-0.479 ± 0.43
same,promoter activity interaction Z-score,[1]; [21],-0.193 ± 0.65
same,promoter activity interaction Z-score,[1]; [22],-0.199 ± 0.17
same,promoter activity interaction Z-score,[1]; [23],-0.532 ± 0.35
same,promoter activity interaction Z-score,[2]; [8],-0.572 ± 0.095
same,promoter activity interaction Z-score,[2]; [9],-0.27 ± 0.18
same,promoter activity interaction Z-score,[2]; [10],-0.128 ± 0.18
same,promoter activity interaction Z-score,[2]; [11],-0.226 ± 0.23
same,promoter activity interaction Z-score,[2]; [12],-0.301 ± 0.098
same,promoter activity interaction Z-score,[2]; [13],-0.0417 ± 0.55
same,promoter activity interaction Z-score,[2]; [14],-0.0764 ± 0.16
same,promoter activity interaction Z-score,[2]; [15],-0.0512 ± 0.083
same,promoter activity interaction Z-score,[2]; [16],-0.582 ± 0.15
same,promoter activity interaction Z-score,[2]; [17],-0.305 ± 0.32
same,promoter activity interaction Z-score,[2]; [18],-0.229 ± 0.12
same,promoter activity interaction Z-score,[2]; [19],-0.22 ± 0.21
same,promoter activity interaction Z-score,[2]; [20],-0.5175 ± 0.0031
same,promoter activity interaction Z-score,[2]; [21],-0.6 ± 0.24
same,promoter activity interaction Z-score,[2]; [22],-0.408 ± 0.15
same,promoter activity interaction Z-score,[2]; [23],-0.421 ± 0.089
same,promoter activity interaction Z-score,[3]; [8],-0.467 ± 0.1
same,promoter activity interaction Z-score,[3]; [9],-0.0778 ± 0.095
same,promoter activity interaction Z-score,[3]; [10],-0.00843 ± 0.2
same,promoter activity interaction Z-score,[3]; [11],-0.201 ± 0.026
same,promoter activity interaction Z-score,[3]; [12],-0.228 ± 0.15
same,promoter activity interaction Z-score,[3]; [13],-0.00184 ± 0.029
same,promoter activity interaction Z-score,[3]; [14],0.0425 ± 0.23
same,promoter activity interaction Z-score,[3]; [15],-0.0104 ± 0.033
same,promoter activity interaction Z-score,[3]; [16],-0.311 ± 0.11
same,promoter activity interaction Z-score,[3]; [17],0.141 ± 0.0042
same,promoter activity interaction Z-score,[3]; [18],0.11 ± 0.088
same,promoter activity interaction Z-score,[3]; [19],0.0651 ± 0.15
same,promoter activity interaction Z-score,[3]; [20],-0.637 ± 0.076
same,promoter activity interaction Z-score,[3]; [21],0.0179 ± 0.059
same,promoter activity interaction Z-score,[3]; [22],-0.0934 ± 0.045
same,promoter activity interaction Z-score,[3]; [23],-0.467 ± 0.12
same,promoter activity interaction Z-score,[4]; [8],-0.482 ± 0.29
same,promoter activity interaction Z-score,[4]; [9],-0.539 ± 0.12
same,promoter activity interaction Z-score,[4]; [10],-0.476 ± 0.1
same,promoter activity interaction Z-score,[4]; [11],-0.299 ± 0.19
same,promoter activity interaction Z-score,[4]; [12],-0.42 ± 0.17
same,promoter activity interaction Z-score,[4]; [13],-0.516 ± 0.55
same,promoter activity interaction Z-score,[4]; [14],-0.244 ± 0.2
same,promoter activity interaction Z-score,[4]; [15],-0.555 ± 0.25
same,promoter activity interaction Z-score,[4]; [16],-1.02 ± 0.014
same,promoter activity interaction Z-score,[4]; [17],-0.56 ± 0.35
same,promoter activity interaction Z-score,[4]; [18],-0.352 ± 0.17
same,promoter activity interaction Z-score,[4]; [19],-0.773 ± 0.19
same,promoter activity interaction Z-score,[4]; [20],-0.996 ± 0.11
same,promoter activity interaction Z-score,[4]; [21],-0.786 ± 0.12
same,promoter activity interaction Z-score,[4]; [22],-1.14 ± 0.44
same,promoter activity interaction Z-score,[4]; [23],-1.41 ± 0.14
same,promoter activity interaction Z-score,[5]; [8],-0.44 ± 0.32
same,promoter activity interaction Z-score,[5]; [9],-0.171 ± 0.43
same,promoter activity interaction Z-score,[5]; [10],-0.295 ± 0.01
same,promoter activity interaction Z-score,[5]; [11],0.394 ± 0.34
same,promoter activity interaction Z-score,[5]; [12],0.141 ± 0.33
same,promoter activity interaction Z-score,[5]; [13],0.325 ± 0.23
same,promoter activity interaction Z-score,[5]; [14],-0.173 ± 0.37
same,promoter activity interaction Z-score,[5]; [15],0.145 ± 0.46
same,promoter activity interaction Z-score,[5]; [16],-0.722 ± 0.046
same,promoter activity interaction Z-score,[5]; [17],0.298 ± 0.23
same,promoter activity interaction Z-score,[5]; [18],-0.445 ± 0.32
same,promoter activity interaction Z-score,[5]; [19],-0.519 ± 0.64
same,promoter activity interaction Z-score,[5]; [20],-0.656 ± 0.28
same,promoter activity interaction Z-score,[5]; [21],-0.167 ± 0.31
same,promoter activity interaction Z-score,[5]; [22],-0.507 ± 0.035
same,promoter activity interaction Z-score,[5]; [23],-0.379 ± 0.46
same,promoter activity interaction Z-score,[6]; [8],-0.231 ± 0.11
same,promoter activity interaction Z-score,[6]; [9],-0.202 ± 0.05
same,promoter activity interaction Z-score,[6]; [10],-0.257 ± 0.062
same,promoter activity interaction Z-score,[6]; [11],-0.178 ± 0.32
same,promoter activity interaction Z-score,[6]; [12],-0.256 ± 0.0098
same,promoter activity interaction Z-score,[6]; [13],-0.206 ± 0.022
same,promoter activity interaction Z-score,[6]; [14],-0.175 ± 0.12
same,promoter activity interaction Z-score,[6]; [15],-0.281 ± 0.054
same,promoter activity interaction Z-score,[6]; [16],-0.301 ± 0.081
same,promoter activity interaction Z-score,[6]; [17],-0.305 ± 0.1
same,promoter activity interaction Z-score,[6]; [18],-0.0539 ± 0.1
same,promoter activity interaction Z-score,[6]; [19],-0.344 ± 0.12
same,promoter activity interaction Z-score,[6]; [20],-0.333 ± 0.024
same,promoter activity interaction Z-score,[6]; [21],-0.374 ± 0.013
same,promoter activity interaction Z-score,[6]; [22],-0.226 ± 0.14
same,promoter activity interaction Z-score,[6]; [23],-0.806 ± 0.14
same,promoter activity interaction Z-score,[7]; [8],-0.0562 ± 0.63
same,promoter activity interaction Z-score,[7]; [9],-0.81 ± 0.13
same,promoter activity interaction Z-score,[7]; [10],-0.978 ± 0.82
same,promoter activity interaction Z-score,[7]; [11],-0.661 ± 0.85
same,promoter activity interaction Z-score,[7]; [12],0.122 ± 0.9
same,promoter activity interaction Z-score,[7]; [13],-0.409 ± 0.93
same,promoter activity interaction Z-score,[7]; [14],-0.642 ± 0.94
same,promoter activity interaction Z-score,[7]; [15],0.332 ± 0.16
same,promoter activity interaction Z-score,[7]; [16],-0.33 ± 0.54
same,promoter activity interaction Z-score,[7]; [17],0.11 ± 0.23
same,promoter activity interaction Z-score,[7]; [18],0.71 ± 0.025
same,promoter activity interaction Z-score,[7]; [19],0.0744 ± 0.91
same,promoter activity interaction Z-score,[7]; [20],0.169 ± 0.58
same,promoter activity interaction Z-score,[7]; [21],-0.0827 ± 1.5
same,promoter activity interaction Z-score,[7]; [22],0.0999 ± 0.066
same,promoter activity interaction Z-score,[7]; [23],-0.969 ± 0.63
